# Experimental data published in PubChem BioAssay (Tox21).
# Results filed as inconclusive are left out. The source made the active and inactive calls. Unless noted, the call rests on the fitted dose curve; in most records, active means well fitted activation curve with a large enough effect in the repeat runs; inconclusive means weak or mixed curves, or effect the other way; inactive means no such curve, though single readings can be large or run the other way.
# Target: Estrogen receptor (Homo sapiens) (UniProt P03372)
# Sequence (P03372 whole entry, looked up): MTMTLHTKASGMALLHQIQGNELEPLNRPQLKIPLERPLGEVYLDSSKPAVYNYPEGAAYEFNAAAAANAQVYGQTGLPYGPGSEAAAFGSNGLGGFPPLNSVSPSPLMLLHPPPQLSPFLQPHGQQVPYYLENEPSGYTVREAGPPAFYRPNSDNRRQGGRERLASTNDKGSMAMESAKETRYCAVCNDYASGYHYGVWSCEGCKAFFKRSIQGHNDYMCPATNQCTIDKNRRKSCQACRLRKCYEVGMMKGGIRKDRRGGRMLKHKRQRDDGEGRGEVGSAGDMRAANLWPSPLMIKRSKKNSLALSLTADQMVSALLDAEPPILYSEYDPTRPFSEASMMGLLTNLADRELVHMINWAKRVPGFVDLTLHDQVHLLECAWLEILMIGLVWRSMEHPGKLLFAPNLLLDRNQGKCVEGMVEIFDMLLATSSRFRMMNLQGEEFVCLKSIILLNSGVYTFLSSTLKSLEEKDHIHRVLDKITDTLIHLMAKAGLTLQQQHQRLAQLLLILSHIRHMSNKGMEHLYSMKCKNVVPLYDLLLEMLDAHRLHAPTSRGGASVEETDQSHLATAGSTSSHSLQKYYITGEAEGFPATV
# Assay: qHTS assay to identify small molecule agonists of the estrogen receptor alpha (ER-alpha) signaling pathway (AID 743075; calls by dose curve;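 further: HEK293 GripTite cells with ER-alpha and UAS-driven beta-lactamase reporter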)
# Conditions: HEK293 ER-alpha-UAS-bla, beta-lactamase FRET ratio, 18 h; series mostly up to 70.1 µM; activation: at the top concentration
# On the % scale 0 is the no-effect control and ±100 the full control effect.
Compound,Potency,activation
C=CC(=O)O,inactive,–
CN1C(CSCC(F)(F)F)Nc2cc(Cl)c(S(N)(=O)=O)cc2S1(=O)=O (centres undefined),–,-1.17% (inactive)
CC(C)(C)S,–,-0.556% [at 79.1 µM] (inactive)
CNc1c2c(nn1C)CCCC2,–,-0.26% (inactive)
O=C(O)c1cccc(Oc2ccccc2)c1,–,-5.72% (inactive)
COc1cc(NS(=O)(=O)c2ccc(N)cc2)nc(C)n1,–,-2.66% (inactive)
O=C(NC(Cc1cc(=O)[nH]c2ccccc12)C(=O)O)c1ccc(Cl)cc1 (centres undefined),–,-0.615% (inactive)
CCCCCCCCCCCC(=O)OCC(O)CO (centres undefined),inactive,–
Cc1cn([C@H]2C[C@H](F)[C@@H](CO)O2)c(=O)[nH]c1=O,–,0.533% (inactive)
CC(C)(O)CCc1ccccc1,–,-1.36% (inactive)
CC(C)CC(O)CC(C)C,–,2.09% (inactive)
Cc1ccc(N(CCO)CCO)cc1,–,7.12% (inactive)
CCCCCCCCCCCCCCCC(=O)OCC,–,-2.33% (inactive)
CC(C)(C)C1(CCc2ccc(Cl)cc2)CO1 (centres undefined),–,-1.61% (inactive)
Cc1ccc(S(=O)(=O)NC(=O)NC2CCCCC2)cc1,–,-2.47% (inactive)
O=C(O)CNC(=O)c1ccccc1I,–,-0.45% (inactive)
ClC1=C(Cl)C1(Cl)Cl,–,-1.34% [at 79.1 µM] (inactive)
OCC(CO)n1cnc(-c2ccc(F)cc2)c1-c1ccnc(Oc2ccccc2)n1,–,1.49% (inactive)
CNC1CCCN(c2c(F)cc3c(=O)c(C(=O)O)cn(C4CC4)c3c2OC)C1 (centres undefined),–,0.535% (inactive)

Compound,Potency,activation
CC[C@H]1OC(=O)[C@H](C)[C@@H](O[C@H]2C[C@@](C)(OC)[C@@H](O)[C@H](C)O2)[C@H](C)[C@@H](O[C@@H]2O[C@H](C)C[C@H](N(C)C)[C@H]2O)[C@](C)(O)C[C@@H](C)CN(C)[C@H](C)[C@@H](O)[C@]1(C)O,inactive,–
CC(C)C(=O)OCCOc1ccccc1,–,-1.24% (inactive)
CC1=C2[C@@H]([C@H](C)CC[C@H]2/C=C(\C)C(=O)O)[C@H](O)C1,–,-2.5% (inactive)
CC(=O)OCCC1CCCCC1,–,-2.03% (inactive)
CC(C)C1CCC(C(=O)N[C@H](Cc2ccccc2)C(=O)O)CC1 (some centres undefined),–,-3.68% (inactive)
CCCCCCC(O)CCOC(C)=O (centres undefined),–,-1.24% [at 224 µM] (inactive)
CC(C)N(C)C,–,-1.2% (inactive)
CC(C)COC(=O)COc1cc(Cl)c(Cl)cc1Cl,–,-3.21% (inactive)
O=CNNC=O,–,-1.01% [at 79.1 µM] (inactive)
C=CC(=O)NC(C)C,–,2.07% (inactive)
CC1CCCC(=O)C1=O (centres undefined),–,-2.26% (inactive)
O=c1[nH]c2cc(C(F)(F)F)c(N3CCOCC3)cc2n(CP(=O)(O)O)c1=O,–,-0.874% (inactive)
O=P(O)(O)Oc1ccccc1,–,-2.66% (inactive)
CCC(CO)(CO)CO,–,0.49% [at 79.1 µM] (inactive)
O=C(Nc1ccc(C(=O)O)c(O)c1)c1ccccc1,–,-1.98% (inactive)
O=C(CCS)OCC(COC(=O)CCS)(COC(=O)CCS)COC(=O)CCS,–,5.02% (inactive)
CC[C@H]1OC(=O)[C@H](C)[C@@H](O[C@H]2C[C@@](C)(OC)[C@@H](O)[C@H](C)O2)[C@H](C)[C@@H](O[C@@H]2O[C@H](C)C[C@H](N(C)C)[C@H]2O)[C@](C)(O)C[C@@H](C)/C(=N\OCOCCOC)[C@H](C)[C@@H](O)[C@]1(C)O,inactive,–
Cc1cccc2sc(N)nc12,–,-1.18% [at 79.1 µM] (inactive)

# Target: Estrogen receptor (Homo sapiens) (UniProt P03372)
# Assay: qHTS assay to identify small molecule agonists of the estrogen receptor alpha (ER-alpha) signaling pathway using the BG1 cell line (AID 743079); further: nearly all actives have a fitted effect of over 20% in size
# Conditions: BG1Luc4E2 cells, ERE-luciferase agonist, 22 h; series mostly up to 70.3 µM; activation: at the top concentration
Compound,Potency,activation
C=CC(=O)O,inactive,–
CN1C(CSCC(F)(F)F)Nc2cc(Cl)c(S(N)(=O)=O)cc2S1(=O)=O (centres undefined),–,-13% (inactive)
CC(C)(C)S,–,-8.76% [at 95 µM] (inactive)
CNc1c2c(nn1C)CCCC2,–,-1.6% (inactive)
O=C(O)c1cccc(Oc2ccccc2)c1,–,0.521% (inactive)
COc1cc(NS(=O)(=O)c2ccc(N)cc2)nc(C)n1,–,-3.14% (inactive)
O=C(NC(Cc1cc(=O)[nH]c2ccccc12)C(=O)O)c1ccc(Cl)cc1 (centres undefined),–,-10.6% (inactive)
CCCCCCCCCCCC(=O)OCC(O)CO (centres undefined),inactive,–
Cc1cn([C@H]2C[C@H](F)[C@@H](CO)O2)c(=O)[nH]c1=O,–,-7.54% (inactive)
CC(C)(O)CCc1ccccc1,–,-2.75% (inactive)
CC(C)CC(O)CC(C)C,–,12.4% (inactive)
Cc1ccc(N(CCO)CCO)cc1,–,3.31% (inactive)
CCCCCCCCCCCCCCCC(=O)OCC,–,2.77% (inactive)
CC(C)(C)C1(CCc2ccc(Cl)cc2)CO1 (centres undefined),–,0.0924% (inactive)
Cc1ccc(S(=O)(=O)NC(=O)NC2CCCCC2)cc1,–,-8.99% (inactive)
O=C(O)CNC(=O)c1ccccc1I,–,6.4% (inactive)
ClC1=C(Cl)C1(Cl)Cl,–,3.73% [at 95 µM] (inactive)
OCC(CO)n1cnc(-c2ccc(F)cc2)c1-c1ccnc(Oc2ccccc2)n1,–,-0.192% (inactive)
CNC1CCCN(c2c(F)cc3c(=O)c(C(=O)O)cn(C4CC4)c3c2OC)C1 (centres undefined),–,12.2% (inactive)

Compound,Potency,activation
CC[C@H]1OC(=O)[C@H](C)[C@@H](O[C@H]2C[C@@](C)(OC)[C@@H](O)[C@H](C)O2)[C@H](C)[C@@H](O[C@@H]2O[C@H](C)C[C@H](N(C)C)[C@H]2O)[C@](C)(O)C[C@@H](C)CN(C)[C@H](C)[C@@H](O)[C@]1(C)O,inactive,–
CC(C)C(=O)OCCOc1ccccc1,–,-0.211% (inactive)
CC1=C2[C@@H]([C@H](C)CC[C@H]2/C=C(\C)C(=O)O)[C@H](O)C1,–,-7.27% (inactive)
CC(=O)OCCC1CCCCC1,–,-1.38% (inactive)
CC(C)C1CCC(C(=O)N[C@H](Cc2ccccc2)C(=O)O)CC1 (some centres undefined),–,-7.27% (inactive)
CCCCCCC(O)CCOC(C)=O (centres undefined),–,2.15% [at 260 µM] (inactive)
CC(C)N(C)C,–,-2.07% (inactive)
CC(C)COC(=O)COc1cc(Cl)c(Cl)cc1Cl,–,-3.76% (inactive)
O=CNNC=O,–,1.64% [at 95 µM] (inactive)
C=CC(=O)NC(C)C,–,6.01% (inactive)
CC1CCCC(=O)C1=O (centres undefined),–,-6.2% (inactive)
O=c1[nH]c2cc(C(F)(F)F)c(N3CCOCC3)cc2n(CP(=O)(O)O)c1=O,–,-5.82% (inactive)
O=P(O)(O)Oc1ccccc1,–,1.87% (inactive)
CCC(CO)(CO)CO,–,0.968% [at 95 µM] (inactive)
O=C(Nc1ccc(C(=O)O)c(O)c1)c1ccccc1,–,0.0879% (inactive)
O=C(CCS)OCC(COC(=O)CCS)(COC(=O)CCS)COC(=O)CCS,–,20.8% (inactive)
CC[C@H]1OC(=O)[C@H](C)[C@@H](O[C@H]2C[C@@](C)(OC)[C@@H](O)[C@H](C)O2)[C@H](C)[C@@H](O[C@@H]2O[C@H](C)C[C@H](N(C)C)[C@H]2O)[C@](C)(O)C[C@@H](C)/C(=N\OCOCCOC)[C@H](C)[C@@H](O)[C@]1(C)O,inactive,–
Cc1cccc2sc(N)nc12,–,-10.6% [at 95 µM] (inactive)
